Screening data (PubChem)
HT1080 IDH1KD tx – toxicity to HT-1080 IDH1 knockdown cells (counter line) | Potency, µM (titrated, usually from 46.1 µM), most hits filed as cytotoxic | HT-1080 IDH1 knockdown viability, ATP luminescence, 48 h | 360,000 compounds, 2% hits | AID 686971
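After a 2 h attachment period, IDH1KD HT-1080 cells took pin-transferred compound for 48 h at 37 °C; ATP-based luminescence after 10 min room-temperature reagent incubation reported viability.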
TDP1 cell noCPT – qHTS for Inhibitors of human tyrosyl-DNA phosphodiesterase 1 (TDP1): qHTS in cells in absence of CPT; 420,000 compounds, 15% hits; Potency, µM (top dose mostly 46.2 µM), usual class: inhibitors; AID 686978, 2013; DT40 Tdp1-/- hTDP1 cells, no CPT, ATP luminescence, 48 h; further: nearly all actives have a fitted effect of over 55% in size
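Seeded 400 DT40-hTDP1 cells/well (vehicle DMSO, no 20 nM CPT); pinned compounds; ≥48 hr at 37 °C; CellTiter-Glo luminescence as viability measure.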
12-LOX inh – inhibitors of human 12S-lipoxygenase ALOX12 | P18054 | purified 12hLO, xylenol orange hydroperoxide absorbance | Potency, µM (series often up to 108 µM), usual class: inhibitors | 580,000 compounds, 1.1% hits | AID 1671190
Target sequence (P18054 whole entry, looked up): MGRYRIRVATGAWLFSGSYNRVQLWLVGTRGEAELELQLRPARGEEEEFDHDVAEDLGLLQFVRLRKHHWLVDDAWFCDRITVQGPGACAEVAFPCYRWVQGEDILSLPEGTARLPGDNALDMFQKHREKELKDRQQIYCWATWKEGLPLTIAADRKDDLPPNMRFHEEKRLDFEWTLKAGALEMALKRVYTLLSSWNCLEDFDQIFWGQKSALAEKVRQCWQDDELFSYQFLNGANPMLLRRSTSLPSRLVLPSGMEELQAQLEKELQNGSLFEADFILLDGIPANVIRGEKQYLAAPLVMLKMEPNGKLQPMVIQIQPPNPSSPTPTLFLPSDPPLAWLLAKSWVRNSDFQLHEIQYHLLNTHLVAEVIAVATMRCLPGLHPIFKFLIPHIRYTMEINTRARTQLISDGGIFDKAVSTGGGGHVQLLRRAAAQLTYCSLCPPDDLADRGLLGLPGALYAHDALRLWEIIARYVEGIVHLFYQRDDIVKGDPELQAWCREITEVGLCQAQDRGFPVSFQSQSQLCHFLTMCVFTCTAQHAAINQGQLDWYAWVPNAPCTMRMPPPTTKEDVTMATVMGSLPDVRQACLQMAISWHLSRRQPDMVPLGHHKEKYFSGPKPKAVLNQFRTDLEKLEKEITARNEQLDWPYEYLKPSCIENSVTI
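Purified human 12hLO at 150 nM in 25 mM Hepes, 0.01% Triton X-100, pH 7.0, preincubated 15 min at room temperature with compound. Reaction started with 40 uM arachidonic acid, 30 min at room temperature. Hydroperoxide measured by Fe-xylenol orange, 573/405 nm absorbance ratio.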
IL1B secr inh – inflammasome signaling inhibition, IL-1 beta readout | THP-1 LPS/ATP IL-1B secretion, AlphaLISA, 16 h; hits give low values | activity change, % at 57.5 µM | 360,000 compounds, 4.7% hits | AID 743279; in the data active means activity change below about -50%; inconclusive means mostly about -30% to -49%
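Secreted IL-1B measured by AlphaLISA bead assay after 16 h compound exposure of THP-1 cells; compounds (final up to 57.5 uM) added 1 h before LPS (250 ng/mL) and ATP (1.25 mM) stimulation; lower signal means less secretion.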
HT1080NT lethal – kills 2HG-producing HT-1080-NT fibrosarcoma cells; Potency, µM (series often up to 46.1 µM), hits mostly cytotoxic; AID 686970; HT-1080-NT fibrosarcoma viability, CellTiter-Glo ATP luminescence, 48 h; 360,000 compounds, 1.6% hits;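 further: NT is the 2HG producing partner of a matched IDH1 knockdown line; nearly all actives have a fitted effect of over 55% in size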
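HT-1080-NT; 750 cells/well; 5% FBS RPMI; 48 h compound, 37 degrees C; CellTiter-Glo luminescence; curve fitting and curve-class assignment.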
TDP1 cell CPT – growth inhibition of DT40 Tdp1-/-;hTDP1 cells with camptothecin (screen for TDP1 inhibitors). chicken DT40 Tdp1-/-;hTDP1 cells + 20 nM CPT, ATP luminescence, 48 h. Potency, µM (highest dose often 46.2 µM), actives largely listed as inhibitors. 420,000 compounds, 12% hits. AID 686979; further: nearly all actives have a fitted effect of over 55% in size
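Chicken DT40 Tdp1-/- cells stably complemented with human TDP1 were seeded at 400 cells/well in medium containing 20 nM camptothecin, exposed to pin-transferred compounds, and grown at 37 °C for at least 48 hr. Viability was read as ATP luminescence.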
Each line names hits and unclear results; the compound was inactive in the other large screens. This excerpt belongs to a sample that is enriched for hits. Unless noted, the call rests on the fitted dose curve; in most records, active means well fitted curve in the direction sought with a large enough effect; inconclusive means small, poorly fitted or top-dose-only effect, or another doubt; inactive means no such curve, though single readings can be large; an effect the other way counts as inactive or inconclusive.

Cc1ccc(Cn2c(C)c(CNC3CCCCC3)c(C(=O)O)c2C)cc1	none (no result: HT1080 IDH1KD tx, IL1B secr inh, HT1080NT lethal)
COc1ccccc1N(C)S(=O)(=O)c1ccc(Cl)c(C(=O)NCC2(N(C)C)CCCCC2)c1	TDP1 cell noCPT 8.2µM, IL1B secr inh inconclusive, TDP1 cell CPT inconclusive
COc1ccc(Cn2c(CO)cnc2SCc2ccccc2)cc1	TDP1 cell noCPT inconclusive, TDP1 cell CPT inconclusive (no result: HT1080 IDH1KD tx, IL1B secr inh, HT1080NT lethal)
O=C(NCc1ccncc1)C1CCN(S(=O)(=O)Cc2ccccc2)CC1	IL1B secr inh -64
CN(CCn1ccnc1)Cc1cn(-c2ccccc2)nc1-c1ccc2c(c1)OCO2	none
COc1cc2c(cc1OC)CN(C(C)C(=O)N1CCc3ccccc31)CC2 (stereo unspecified)	HT1080 IDH1KD tx inconclusive, TDP1 cell noCPT 18µM, HT1080NT lethal inconclusive, TDP1 cell CPT inconclusive
COc1ccccc1N(C)S(=O)(=O)c1ccc(Cl)c(C(=O)N2CCC2)c1	TDP1 cell noCPT inconclusive, TDP1 cell CPT 16.4µM
CCOC(=O)c1cccc(NC(=O)N2CC(CC)Oc3ccccc32)c1 (stereo unspecified)	TDP1 cell noCPT 16µM, TDP1 cell CPT inconclusive (no result: HT1080 IDH1KD tx, IL1B secr inh, HT1080NT lethal)
Cc1ccc2nc(C)cc(C(=O)N(C)C3CCS(=O)(=O)C3)c2c1 (stereo unspecified)	none (no result: HT1080 IDH1KD tx, TDP1 cell noCPT, IL1B secr inh, HT1080NT lethal, TDP1 cell CPT)
O=C(COc1cc2oc(=O)cc(-c3ccccc3)c2cc1Cl)NCCN1CCOCC1	TDP1 cell noCPT 7.31µM, TDP1 cell CPT 4.11µM
O=S(=O)(c1ccccc1)c1cc(O)ccc1O	TDP1 cell noCPT 7.3µM, TDP1 cell CPT 3.3µM
COC[C@@H]1CN(C(=O)c2cc(Cl)ccc2OC)C[C@H]1C(N)=O	none (no result: HT1080 IDH1KD tx, TDP1 cell noCPT, IL1B secr inh, HT1080NT lethal, TDP1 cell CPT)
CCOc1ccc(NC(=O)c2ccc3c(c2)S(=O)(=O)N=C(C)N3CC(C)C)cc1	none (no result: HT1080 IDH1KD tx, TDP1 cell noCPT, IL1B secr inh, HT1080NT lethal, TDP1 cell CPT)
O=c1oc2ccccc2cc1-c1nc2ccccc2o1	TDP1 cell CPT inconclusive
CN=C1S/C(=C\c2cn(CC(=O)OC)c3ccccc23)C(=O)N1C	TDP1 cell noCPT inconclusive
CC(=O)N1CCn2cc(C(=O)N3CCOCC3)nc2C1	none (no result: HT1080 IDH1KD tx, TDP1 cell noCPT, IL1B secr inh, HT1080NT lethal, TDP1 cell CPT)
Cc1cccc(C)c1NC(=O)C(c1ccccc1)N(C)CCc1ccccc1 (stereo unspecified)	HT1080 IDH1KD tx inconclusive, TDP1 cell noCPT 18µM, HT1080NT lethal inconclusive, TDP1 cell CPT inconclusive
COc1ccccc1Cc1nc2ccccc2nc1SCC(=O)Nc1ccccc1OC	none (no result: HT1080 IDH1KD tx, TDP1 cell noCPT, IL1B secr inh, HT1080NT lethal, TDP1 cell CPT)
CNC(=O)c1cc(=O)n(CC(=O)Nc2ccc(C)c(C)c2)c2ccccc12	none (no result: HT1080 IDH1KD tx, TDP1 cell noCPT, IL1B secr inh, HT1080NT lethal, TDP1 cell CPT)
COCCNc1cc(-c2noc([C@@H]3CCCN3CC(C)C)n2)ccn1	none (no result: HT1080 IDH1KD tx, TDP1 cell noCPT, IL1B secr inh, HT1080NT lethal, TDP1 cell CPT)
COc1ccc(S(=O)(=O)N2CCCCCC2)cc1C(=O)N1CCN(c2ccccc2C)CC1	TDP1 cell noCPT 21µM, TDP1 cell CPT inconclusive
COc1cc(OC)c(OC)cc1CN1CCc2ccccc2C1	12-LOX inh inconclusive
CC(NC(=O)Cc1ccccc1[N+](=O)[O-])c1ccccc1 (stereo unspecified)	none (no result: HT1080 IDH1KD tx, TDP1 cell noCPT, IL1B secr inh, HT1080NT lethal, TDP1 cell CPT)
Cc1cccc(-c2nc(Cn3c(-c4ccccc4)nc(C)c(CCO)c3=O)c(C)o2)c1	none (no result: HT1080 IDH1KD tx, TDP1 cell noCPT, IL1B secr inh, HT1080NT lethal, TDP1 cell CPT)
CC(C)CC(=O)N1CCCCCNC(=O)[C@H]2C[C@H](C(=O)N3CCc4ccccc4C3)C[C@H]21	none (no result: HT1080 IDH1KD tx, TDP1 cell noCPT, IL1B secr inh, HT1080NT lethal, TDP1 cell CPT)
CC(C)CCN(C(=O)CCCSc1nc2ccccc2[nH]1)c1c(N)n(Cc2ccccc2)c(=O)[nH]c1=O	IL1B secr inh -97
Cc1ccc(NC(=O)C(=O)NCC(c2cccnc2)N2CCN(c3ccccc3F)CC2)cc1F (stereo unspecified)	none (no result: HT1080 IDH1KD tx, TDP1 cell noCPT, IL1B secr inh, HT1080NT lethal, TDP1 cell CPT)
COC(=O)c1noc(-c2ccc(Cl)cc2)n1	none (no result: HT1080 IDH1KD tx, TDP1 cell noCPT, IL1B secr inh, HT1080NT lethal, TDP1 cell CPT)
COc1cccc(S(=O)(=O)NCc2ccc(C(=O)N3CCN(c4ccccc4OC)CC3)cc2)c1	none (no result: HT1080 IDH1KD tx, TDP1 cell noCPT, IL1B secr inh, HT1080NT lethal, TDP1 cell CPT)
CC(C)(C)S(=O)N1Cc2cc(C(=O)NCC(F)(F)F)nc(-c3cccc(-c4cccc(F)c4)c3)c2[C@@H]1CCO (stereo partly specified)	HT1080 IDH1KD tx 21µM, TDP1 cell noCPT 18µM, HT1080NT lethal inconclusive, TDP1 cell CPT 18µM
Cn1nc(CC(=O)Nc2cccc(OC(=O)c3ccc(C(C)(C)C)cc3)c2)c2ccccc2c1=O	none (no result: HT1080 IDH1KD tx, TDP1 cell noCPT, IL1B secr inh, HT1080NT lethal, TDP1 cell CPT)
O=C(Cc1ccc(Cl)c(Cl)c1)Nc1ccccc1N1CCCC1	TDP1 cell noCPT inconclusive, TDP1 cell CPT 15µM
CCOC(=O)c1c(C)[nH]c(C(=O)OCC(=O)Nc2sccc2C(N)=O)c1C	TDP1 cell noCPT 2.1µM, 12-LOX inh inconclusive, IL1B secr inh -71, TDP1 cell CPT 1.6µM
C=CCN1CC2(CCC1=O)CCN(c1nccc(C(F)(F)F)n1)CC2	none (no result: HT1080 IDH1KD tx, TDP1 cell noCPT, IL1B secr inh, HT1080NT lethal, TDP1 cell CPT)
Cc1ccc(S(=O)(=O)N[C@H]2CO[C@H]3[C@@H]2OC[C@@H]3n2nnnc2Oc2ccc(-n3ccnc3)cc2)cc1	none (no result: HT1080 IDH1KD tx, TDP1 cell noCPT, IL1B secr inh, HT1080NT lethal, TDP1 cell CPT)
COc1ccc(CNc2nc(-c3ccccc3CN(C)C)nc3ccccc23)c(OC)c1	TDP1 cell noCPT 7.3µM, TDP1 cell CPT 10µM (no result: HT1080 IDH1KD tx, IL1B secr inh, HT1080NT lethal)
COc1cc(-c2nnc3sc(C4CCCCC4)nn23)cc(OC)c1OC	TDP1 cell noCPT 23µM, TDP1 cell CPT 16µM (no result: 12-LOX inh)
CCOC(=O)C(C)Oc1cccc2c(=O)n(CC(=O)NCc3ccco3)ccc12 (stereo unspecified)	HT1080 IDH1KD tx 1.64µM, TDP1 cell noCPT 2.06µM, IL1B secr inh -54.5, HT1080NT lethal inconclusive, TDP1 cell CPT 1.64µM (no result: 12-LOX inh)
